# Test results published in publication PMC7862700, “An all-to-all approach to the identification of sequence-specific readers for epigenetic DNA modifications on cytosine”.
# Tests used:
# Experiment in all cases: DAPPL (digital affinity profiling via proximity ligation, sequencing); 10 mM Tris-HCl pH 7.5, 50 mM NaCl, 1 mM DTT, 4% glycerol, room temperature, 30 min; GST-TFs on glutathione beads, 16-mer random dsDNA library, 0.1% formaldehyde crosslink after washing; high values mean tight binding
# [1] = target: T1, FLI1 (Homo sapiens, UniProt Q01543 1-452); settings: protein: recombinant; tags: N-terminal GST; dsDNA, one strand shown
# T1 sequence: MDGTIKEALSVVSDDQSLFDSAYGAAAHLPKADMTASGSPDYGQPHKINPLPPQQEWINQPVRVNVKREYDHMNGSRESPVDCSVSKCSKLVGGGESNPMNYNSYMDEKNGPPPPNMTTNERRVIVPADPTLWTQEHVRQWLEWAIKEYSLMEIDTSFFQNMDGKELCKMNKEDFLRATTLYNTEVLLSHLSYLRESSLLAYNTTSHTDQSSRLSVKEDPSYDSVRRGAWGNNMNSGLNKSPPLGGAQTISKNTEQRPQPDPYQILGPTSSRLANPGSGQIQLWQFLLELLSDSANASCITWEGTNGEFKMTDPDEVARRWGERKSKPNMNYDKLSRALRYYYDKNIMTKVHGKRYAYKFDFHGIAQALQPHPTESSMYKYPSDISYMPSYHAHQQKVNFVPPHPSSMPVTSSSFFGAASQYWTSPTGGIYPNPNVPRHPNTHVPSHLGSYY
# Method in brief: (§1)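 Human transcription factors carrying a GST fusion were produced in yeast, bound to glutathione beads, tagged with DNA barcodes and pooled together with a tag-only sample. Each pool was held with 200 nmole of a random double-stranded 16-mer DNA library in Tris/NaCl/DTT/glycerol buffer for 30 min at room temperature, then washed, crosslinked in 0.1% formaldehyde, proximity-ligated with BsaI/T4 ligase (1 h, 37 °C), PCR-amplified and sequenced on an Illumina NextSeq500. Binding signal is the read frequency of each hexamer for a given factor divided by its frequency in the tag-only sample.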
# [2] = target: T2, ELK1 (Homo sapiens, UniProt P19419 1-428); settings: protein: recombinant; tags: N-terminal GST; dsDNA, one strand shown
# T2 sequence: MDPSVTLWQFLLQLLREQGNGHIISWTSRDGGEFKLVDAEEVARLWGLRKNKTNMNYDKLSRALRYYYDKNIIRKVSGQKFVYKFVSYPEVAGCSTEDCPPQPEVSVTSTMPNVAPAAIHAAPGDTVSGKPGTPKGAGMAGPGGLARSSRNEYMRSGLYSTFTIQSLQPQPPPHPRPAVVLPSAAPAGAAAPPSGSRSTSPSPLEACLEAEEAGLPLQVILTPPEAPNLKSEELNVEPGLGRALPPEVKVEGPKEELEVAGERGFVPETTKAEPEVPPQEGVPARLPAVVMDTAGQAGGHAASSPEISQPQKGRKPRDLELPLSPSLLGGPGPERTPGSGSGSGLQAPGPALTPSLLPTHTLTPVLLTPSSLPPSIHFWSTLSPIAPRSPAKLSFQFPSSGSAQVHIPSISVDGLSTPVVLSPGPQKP
# Method in brief: as §1
# [3] = target: T3, GABPA (Homo sapiens, UniProt Q06546 1-454); settings: protein: recombinant; tags: N-terminal GST; dsDNA, one strand shown
# T3 sequence: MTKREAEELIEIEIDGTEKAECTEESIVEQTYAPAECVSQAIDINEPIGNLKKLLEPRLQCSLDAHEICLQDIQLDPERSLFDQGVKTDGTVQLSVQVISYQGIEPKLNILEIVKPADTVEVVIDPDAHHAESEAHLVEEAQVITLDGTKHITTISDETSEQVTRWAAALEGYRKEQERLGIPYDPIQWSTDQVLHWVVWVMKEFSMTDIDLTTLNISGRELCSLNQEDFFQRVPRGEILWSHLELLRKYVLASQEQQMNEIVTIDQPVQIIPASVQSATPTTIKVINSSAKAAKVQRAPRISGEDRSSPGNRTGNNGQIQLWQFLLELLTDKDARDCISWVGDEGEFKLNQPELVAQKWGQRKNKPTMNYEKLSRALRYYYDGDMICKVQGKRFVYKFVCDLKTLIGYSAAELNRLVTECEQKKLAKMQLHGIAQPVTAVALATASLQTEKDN
# Method in brief: as §1
# [4] = target: T4, ERG (Homo sapiens, UniProt P11308 1-479); settings: protein: recombinant; tags: N-terminal GST; dsDNA, one strand shown
# T4 sequence: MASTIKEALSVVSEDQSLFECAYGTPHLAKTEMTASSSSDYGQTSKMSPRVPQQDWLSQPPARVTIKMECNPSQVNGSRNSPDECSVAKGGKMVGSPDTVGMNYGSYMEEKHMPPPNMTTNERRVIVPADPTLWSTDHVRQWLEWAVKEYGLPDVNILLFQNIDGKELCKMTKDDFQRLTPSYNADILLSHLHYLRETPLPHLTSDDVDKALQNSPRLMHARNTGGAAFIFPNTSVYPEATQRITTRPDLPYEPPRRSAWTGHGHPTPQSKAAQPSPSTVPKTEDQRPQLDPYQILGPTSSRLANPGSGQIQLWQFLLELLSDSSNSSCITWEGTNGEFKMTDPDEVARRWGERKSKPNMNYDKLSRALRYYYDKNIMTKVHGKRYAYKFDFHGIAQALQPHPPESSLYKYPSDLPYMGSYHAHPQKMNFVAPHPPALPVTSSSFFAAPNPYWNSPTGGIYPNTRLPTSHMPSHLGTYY
# Method in brief: as §1
# [5] = target: ELF1 (Homo sapiens, UniProt P32519 1-619); settings: protein: recombinant; tags: N-terminal GST; dsDNA, one strand shown
# Sequence of ELF1 (P32519 whole entry): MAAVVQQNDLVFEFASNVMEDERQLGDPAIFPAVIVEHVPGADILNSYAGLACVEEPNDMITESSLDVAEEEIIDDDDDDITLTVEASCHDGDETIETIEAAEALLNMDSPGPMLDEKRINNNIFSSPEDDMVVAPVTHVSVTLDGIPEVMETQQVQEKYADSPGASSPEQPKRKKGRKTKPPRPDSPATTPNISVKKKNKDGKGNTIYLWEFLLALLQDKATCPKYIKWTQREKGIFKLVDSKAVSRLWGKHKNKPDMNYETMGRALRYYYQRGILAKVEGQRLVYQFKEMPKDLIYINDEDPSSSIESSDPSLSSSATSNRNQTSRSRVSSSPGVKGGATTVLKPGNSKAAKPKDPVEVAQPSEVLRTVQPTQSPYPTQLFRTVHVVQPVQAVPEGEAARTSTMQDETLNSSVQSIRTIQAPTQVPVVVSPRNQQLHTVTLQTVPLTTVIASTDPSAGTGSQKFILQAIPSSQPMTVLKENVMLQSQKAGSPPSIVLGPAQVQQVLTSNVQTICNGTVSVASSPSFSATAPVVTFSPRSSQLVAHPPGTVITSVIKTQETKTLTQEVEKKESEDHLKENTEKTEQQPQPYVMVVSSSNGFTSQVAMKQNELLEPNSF
# Method in brief: as §1
# [6] = target: T5, EHF (Homo sapiens, UniProt Q9NZC4 1-300); settings: protein: recombinant; tags: N-terminal GST; dsDNA, one strand shown
# T5 sequence: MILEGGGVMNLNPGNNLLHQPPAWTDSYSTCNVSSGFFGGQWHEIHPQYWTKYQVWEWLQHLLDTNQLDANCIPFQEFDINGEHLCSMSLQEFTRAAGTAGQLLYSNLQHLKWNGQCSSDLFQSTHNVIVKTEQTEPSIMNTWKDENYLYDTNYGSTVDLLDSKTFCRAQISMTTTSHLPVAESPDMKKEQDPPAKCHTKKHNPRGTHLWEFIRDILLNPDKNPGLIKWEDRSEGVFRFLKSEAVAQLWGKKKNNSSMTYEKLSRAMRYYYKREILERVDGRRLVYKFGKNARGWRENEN
# Method in brief: as §1
# [7] = target: SPI1 (Homo sapiens, UniProt P17947 1-270); settings: protein: recombinant; tags: N-terminal GST; dsDNA, one strand shown
# Method in brief: as §1
# [8] = target: SPIB (Homo sapiens, UniProt Q01892 1-262); settings: protein: recombinant; tags: N-terminal GST; dsDNA, one strand shown
# Sequence of SPIB (Q01892 whole entry): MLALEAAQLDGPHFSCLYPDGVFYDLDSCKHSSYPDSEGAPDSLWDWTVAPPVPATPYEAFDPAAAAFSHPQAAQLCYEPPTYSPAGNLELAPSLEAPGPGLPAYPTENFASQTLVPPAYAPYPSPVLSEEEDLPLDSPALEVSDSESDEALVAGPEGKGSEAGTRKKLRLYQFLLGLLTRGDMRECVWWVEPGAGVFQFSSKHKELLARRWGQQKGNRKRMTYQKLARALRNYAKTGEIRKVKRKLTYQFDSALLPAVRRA
# Method in brief: as §1
# [9] = target: T6, ELK3 (Homo sapiens, UniProt P41970 1-407); settings: protein: recombinant; tags: N-terminal GST; dsDNA, one strand shown
# T6 sequence: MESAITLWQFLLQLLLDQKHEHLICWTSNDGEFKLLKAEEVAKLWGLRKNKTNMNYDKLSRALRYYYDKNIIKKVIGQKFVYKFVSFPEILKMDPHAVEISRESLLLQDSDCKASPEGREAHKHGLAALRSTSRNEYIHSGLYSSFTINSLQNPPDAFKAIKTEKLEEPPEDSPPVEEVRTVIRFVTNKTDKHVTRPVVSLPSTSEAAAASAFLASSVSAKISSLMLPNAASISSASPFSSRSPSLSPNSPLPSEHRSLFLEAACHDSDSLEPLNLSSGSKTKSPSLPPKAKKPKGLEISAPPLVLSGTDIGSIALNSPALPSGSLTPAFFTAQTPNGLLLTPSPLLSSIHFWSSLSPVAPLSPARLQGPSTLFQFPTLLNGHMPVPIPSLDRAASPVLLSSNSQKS
# Method in brief: as §1
# [10] = target: T7, FEV (Homo sapiens, UniProt Q99581 1-238); settings: protein: recombinant; tags: N-terminal GST; dsDNA, one strand shown
# T7 sequence: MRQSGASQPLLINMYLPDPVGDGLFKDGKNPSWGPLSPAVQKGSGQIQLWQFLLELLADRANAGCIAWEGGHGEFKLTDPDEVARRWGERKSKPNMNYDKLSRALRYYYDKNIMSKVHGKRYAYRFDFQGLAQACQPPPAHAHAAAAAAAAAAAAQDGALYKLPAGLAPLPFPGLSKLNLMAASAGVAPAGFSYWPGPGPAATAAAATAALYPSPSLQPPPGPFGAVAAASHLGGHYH
# Method in brief: as §1
# [11] = target: ETV5 (Homo sapiens, UniProt P41161 1-510); settings: protein: recombinant; tags: N-terminal GST; dsDNA, one strand shown
# Sequence of ETV5 (P41161 whole entry): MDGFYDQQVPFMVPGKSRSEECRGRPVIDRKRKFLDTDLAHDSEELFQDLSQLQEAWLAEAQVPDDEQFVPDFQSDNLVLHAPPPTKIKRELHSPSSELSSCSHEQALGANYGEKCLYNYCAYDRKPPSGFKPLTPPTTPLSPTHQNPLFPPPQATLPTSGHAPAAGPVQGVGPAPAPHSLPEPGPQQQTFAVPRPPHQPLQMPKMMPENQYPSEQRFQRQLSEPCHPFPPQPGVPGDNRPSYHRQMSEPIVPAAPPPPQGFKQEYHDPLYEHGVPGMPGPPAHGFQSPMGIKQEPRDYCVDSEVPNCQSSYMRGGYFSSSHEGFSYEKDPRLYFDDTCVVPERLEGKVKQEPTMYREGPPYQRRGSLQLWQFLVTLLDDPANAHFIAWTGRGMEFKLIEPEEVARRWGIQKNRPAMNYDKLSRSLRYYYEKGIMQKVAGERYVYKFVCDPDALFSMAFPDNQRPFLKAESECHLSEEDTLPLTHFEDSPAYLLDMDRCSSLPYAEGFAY
# Method in brief: as §1
# [12] = target: HSF1 (Homo sapiens, UniProt Q00613 1-529); settings: protein: recombinant; tags: N-terminal GST; chain copies: 3; dsDNA, one strand shown
# Sequence of HSF1 (Q00613 whole entry): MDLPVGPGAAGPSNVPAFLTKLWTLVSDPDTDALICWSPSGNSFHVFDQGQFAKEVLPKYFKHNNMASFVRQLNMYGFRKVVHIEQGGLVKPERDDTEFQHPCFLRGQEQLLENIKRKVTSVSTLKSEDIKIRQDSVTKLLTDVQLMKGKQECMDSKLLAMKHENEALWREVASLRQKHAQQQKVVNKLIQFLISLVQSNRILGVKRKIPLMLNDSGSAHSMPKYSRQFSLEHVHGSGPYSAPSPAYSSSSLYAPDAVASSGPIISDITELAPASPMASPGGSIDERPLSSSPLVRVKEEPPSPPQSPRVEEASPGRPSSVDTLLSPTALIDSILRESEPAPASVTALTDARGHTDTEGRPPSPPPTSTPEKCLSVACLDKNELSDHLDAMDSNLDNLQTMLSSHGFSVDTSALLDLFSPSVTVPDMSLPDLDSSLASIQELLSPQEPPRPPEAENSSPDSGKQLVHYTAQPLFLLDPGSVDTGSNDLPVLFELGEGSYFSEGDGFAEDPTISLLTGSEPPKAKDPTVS
# Method in brief: as §1
# [13] = target: T8, SPIC (Homo sapiens, UniProt Q8N5J4 1-248); settings: protein: recombinant; tags: N-terminal GST; dsDNA, one strand shown
# T8 sequence: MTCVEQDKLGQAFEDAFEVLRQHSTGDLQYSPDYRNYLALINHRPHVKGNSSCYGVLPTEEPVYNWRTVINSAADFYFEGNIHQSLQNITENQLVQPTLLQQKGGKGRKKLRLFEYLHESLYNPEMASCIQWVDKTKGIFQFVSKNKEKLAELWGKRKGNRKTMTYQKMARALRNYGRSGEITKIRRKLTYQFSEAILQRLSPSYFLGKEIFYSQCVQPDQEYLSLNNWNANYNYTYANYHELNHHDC
# Method in brief: as §1
# [14] = target: ELF4 (Homo sapiens, UniProt Q99607 1-663); settings: protein: recombinant; tags: N-terminal GST; dsDNA, one strand shown
# Sequence of ELF4 (Q99607 whole entry): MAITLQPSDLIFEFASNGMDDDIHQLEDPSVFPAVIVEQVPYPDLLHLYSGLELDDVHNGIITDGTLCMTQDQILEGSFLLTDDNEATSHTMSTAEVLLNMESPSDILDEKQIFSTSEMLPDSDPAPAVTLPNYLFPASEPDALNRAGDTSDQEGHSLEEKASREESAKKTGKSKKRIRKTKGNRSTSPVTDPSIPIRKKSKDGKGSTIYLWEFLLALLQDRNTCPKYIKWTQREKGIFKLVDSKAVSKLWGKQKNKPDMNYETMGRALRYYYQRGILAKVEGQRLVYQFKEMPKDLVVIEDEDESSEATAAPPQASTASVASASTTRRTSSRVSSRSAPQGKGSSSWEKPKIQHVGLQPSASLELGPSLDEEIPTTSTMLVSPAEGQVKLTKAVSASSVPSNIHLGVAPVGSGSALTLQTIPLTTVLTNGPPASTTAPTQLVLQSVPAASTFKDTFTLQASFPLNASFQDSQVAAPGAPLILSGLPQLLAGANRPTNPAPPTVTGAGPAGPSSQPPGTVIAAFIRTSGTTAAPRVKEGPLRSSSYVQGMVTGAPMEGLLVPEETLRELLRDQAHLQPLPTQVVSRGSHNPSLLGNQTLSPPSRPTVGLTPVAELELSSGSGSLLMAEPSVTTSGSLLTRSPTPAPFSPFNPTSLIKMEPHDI
# Method in brief: as §1
# [15] = target: T9, ELK4 (Homo sapiens, UniProt P28324-2 1-405); settings: protein: recombinant; tags: N-terminal GST; dsDNA, one strand shown
# T9 sequence: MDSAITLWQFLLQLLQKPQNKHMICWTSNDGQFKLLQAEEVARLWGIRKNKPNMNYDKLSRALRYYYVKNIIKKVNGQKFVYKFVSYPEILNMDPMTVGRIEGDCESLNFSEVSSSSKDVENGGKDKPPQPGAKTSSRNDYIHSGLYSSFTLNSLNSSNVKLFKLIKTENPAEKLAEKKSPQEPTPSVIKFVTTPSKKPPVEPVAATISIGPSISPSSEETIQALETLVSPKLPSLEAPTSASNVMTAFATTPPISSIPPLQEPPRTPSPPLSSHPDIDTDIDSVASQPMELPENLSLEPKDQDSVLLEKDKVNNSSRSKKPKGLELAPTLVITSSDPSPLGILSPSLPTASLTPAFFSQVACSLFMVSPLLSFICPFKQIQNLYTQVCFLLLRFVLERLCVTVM
# Method in brief: as §1
# [16] = target: T10, ETV2 (Homo sapiens, UniProt O00321 1-342); settings: protein: recombinant; tags: N-terminal GST; dsDNA, one strand shown
# T10 sequence: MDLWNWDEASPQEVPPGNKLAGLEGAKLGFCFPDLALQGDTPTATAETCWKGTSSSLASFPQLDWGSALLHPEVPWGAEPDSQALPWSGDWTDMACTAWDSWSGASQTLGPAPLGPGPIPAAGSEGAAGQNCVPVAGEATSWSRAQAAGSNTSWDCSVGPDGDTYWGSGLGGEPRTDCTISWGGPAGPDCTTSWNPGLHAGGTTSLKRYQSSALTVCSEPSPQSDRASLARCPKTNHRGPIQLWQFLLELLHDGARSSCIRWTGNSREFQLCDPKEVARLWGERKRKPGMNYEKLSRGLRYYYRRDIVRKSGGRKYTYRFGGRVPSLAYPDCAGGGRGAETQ
# Method in brief: as §1
# [17] = target: T11, ELF3 (Homo sapiens, UniProt P78545 1-371); settings: protein: recombinant; tags: N-terminal GST; dsDNA, one strand shown
# T11 sequence: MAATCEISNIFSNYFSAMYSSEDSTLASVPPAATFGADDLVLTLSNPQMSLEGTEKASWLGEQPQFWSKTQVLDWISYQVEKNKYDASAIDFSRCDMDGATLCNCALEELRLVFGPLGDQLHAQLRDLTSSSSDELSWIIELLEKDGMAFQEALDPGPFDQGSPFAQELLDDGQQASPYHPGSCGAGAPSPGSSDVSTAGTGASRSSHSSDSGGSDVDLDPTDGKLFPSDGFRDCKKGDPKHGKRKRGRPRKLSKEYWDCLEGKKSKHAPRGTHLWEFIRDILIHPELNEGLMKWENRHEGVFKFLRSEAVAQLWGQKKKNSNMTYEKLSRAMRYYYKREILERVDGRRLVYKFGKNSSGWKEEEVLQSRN
# Method in brief: as §1
# [18] = target: CRX (Homo sapiens, UniProt O43186 1-299); settings: protein: recombinant; tags: N-terminal GST; dsDNA, one strand shown
# Sequence of CRX (O43186 whole entry): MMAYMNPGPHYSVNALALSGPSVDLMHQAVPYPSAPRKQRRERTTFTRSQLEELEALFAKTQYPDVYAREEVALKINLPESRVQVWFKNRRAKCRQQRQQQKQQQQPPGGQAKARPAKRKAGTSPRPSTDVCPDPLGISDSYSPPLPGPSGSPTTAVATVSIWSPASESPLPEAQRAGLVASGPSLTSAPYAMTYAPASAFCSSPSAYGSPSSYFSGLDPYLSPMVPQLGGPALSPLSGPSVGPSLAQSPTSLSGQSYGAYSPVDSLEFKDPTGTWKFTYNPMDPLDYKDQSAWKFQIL
# Method in brief: as §1
# [19] = target: ETV1 (Homo sapiens, UniProt P50549 1-477); settings: protein: recombinant; tags: N-terminal GST; dsDNA, one strand shown
# Sequence of ETV1 (P50549 whole entry): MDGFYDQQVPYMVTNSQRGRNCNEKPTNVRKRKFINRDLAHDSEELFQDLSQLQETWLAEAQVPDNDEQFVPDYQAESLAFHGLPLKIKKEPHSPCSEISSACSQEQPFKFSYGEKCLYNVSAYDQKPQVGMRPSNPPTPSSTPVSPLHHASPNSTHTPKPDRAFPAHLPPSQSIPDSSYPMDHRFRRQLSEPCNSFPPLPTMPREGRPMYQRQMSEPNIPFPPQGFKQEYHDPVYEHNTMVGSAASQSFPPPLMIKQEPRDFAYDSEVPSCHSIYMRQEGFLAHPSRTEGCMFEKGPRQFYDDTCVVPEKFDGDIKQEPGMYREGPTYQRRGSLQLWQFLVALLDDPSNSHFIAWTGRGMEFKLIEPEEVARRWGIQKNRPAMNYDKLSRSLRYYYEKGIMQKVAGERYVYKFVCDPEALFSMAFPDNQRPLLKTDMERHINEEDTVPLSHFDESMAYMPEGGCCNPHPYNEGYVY
# Method in brief: as §1
sequence,measurement,setting,value
AATTTT,binding signal,[1],"1.24 fold enrichment (6-mer frequency, TF over GST control)"
same,binding signal,[2],"1.26 fold enrichment (6-mer frequency, TF over GST control)"
same,binding signal,[3],"1.27 fold enrichment (6-mer frequency, TF over GST control)"
same,binding signal,[4],"1.21 fold enrichment (6-mer frequency, TF over GST control)"
same,binding signal,[5],"1.22 fold enrichment (6-mer frequency, TF over GST control)"
same,binding signal,[6],"1.3 fold enrichment (6-mer frequency, TF over GST control)"
same,binding signal,[7],"1.3 fold enrichment (6-mer frequency, TF over GST control)"
same,binding signal,[8],"1.26 fold enrichment (6-mer frequency, TF over GST control)"
same,binding signal,[9],"1.19 fold enrichment (6-mer frequency, TF over GST control)"
same,binding signal,[10],"1.22 fold enrichment (6-mer frequency, TF over GST control)"
same,binding signal,[11],"1.29 fold enrichment (6-mer frequency, TF over GST control)"
same,binding signal,[12],"1.51 fold enrichment (6-mer frequency, TF over GST control)"
same,binding signal,[13],"1.17 fold enrichment (6-mer frequency, TF over GST control)"
same,binding signal,[14],"1.32 fold enrichment (6-mer frequency, TF over GST control)"
same,binding signal,[15],"1.3 fold enrichment (6-mer frequency, TF over GST control)"
same,binding signal,[16],"1.46 fold enrichment (6-mer frequency, TF over GST control)"
same,binding signal,[17],"1.41 fold enrichment (6-mer frequency, TF over GST control)"
same,binding signal,[18],"1.29 fold enrichment (6-mer frequency, TF over GST control)"
same,binding signal,[19],"1.23 fold enrichment (6-mer frequency, TF over GST control)"
